# Source: PubChem BioAssay
# Where “and” joins values, the source holds several entries; their conditions need not be identical. Equal entries are not always repeated. Calls of active or inactive are those of the source.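 How the source made its calls, unless noted: active means compounds whose cell count with miR-34 switched on is under 0.7 times the count with it off; inactive means the rest.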
# What was measured:
# [1] = system: Aerobactin synthetase IucA (Klebsiella pneumoniae); experiment: IucA aerobactin synthetase inhibitors, biochemical, Tocris library, absorbance (AID 1345561; call rule not given here;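 further: 100% = enzyme without compound and 0% = no enzyme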); conditions: purified IucA enzyme assay, absorbance (OD) read-out; stronger effect = lower value;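 tested at 8 µM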
# [2] = sensitizers of A549 cells to miR-34 induction, primary screen, imaging, A549 dox-inducible miR-34, nuclei and caspase counts (AID 1347080); conditions: A549 miR-34 inducible, Hoechst nuclei count, 48 h
# [3] = viability rescue of complex I mutant cybrids, primary screen, cell-based, galactose medium, ATP luminescence (AID 1645843;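 active means z-score of at least 1.8 in each of two replicates, scored against plate mean and spread of sample wells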;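 further: positive z means more ATP and so rescue of galactose-driven cybrid death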); conditions: complex I mutant cybrid cells, 72 h, stronger effect = higher value
# [4] = stronger effect = lower value, cell number ratio, induced over uninduced
# [5] = measured here: relative caspase fold change +Dox/-Dox
# [6] = measured here: total cells with miR-34 induction, stronger effect = lower value
# [7] = measured here: total cells without miR-34 induction
Structure (SMILES),remaining activity [1],"fold change [2, 4]","fold change [2, 5]","cell count [2, 6]","cell count [2, 7]",z-score [3]
CN1CCN(CCc2ccc(Cl)c(Cl)c2)CC1,124% (inactive),1.04 (inactive),1.01,7800,7520,-0.73 (inactive)
Cn1cc(/C=C2/C(=O)Nc3cccnc32)c2ccccc21,89.8% (inactive),0.833 (inactive),1.45,2650,3180,-0.435 (inactive)
CCC(=O)OCN1C(=O)C=CC1=O,92.2% (inactive),0.956 (inactive),1.17,9240,9660,-0.205 (inactive)
COc1cccc(C=NC=Nc2cccc(OC)c2)c1,120% (inactive),0.917 (inactive),0.661,8640,9420,-0.08 (inactive)
Cc1ccc(CC2(O)CCN(CCOc3ccc(O)cc3)CC2)cc1,89.8% (inactive),0.939 (inactive),2.38,7760,8270,-0.49 (inactive)
CCCCCCCCCCCCCCCC(=O)C(F)(F)F,108% (inactive),1.01 (inactive) and 0.961 (inactive),0.782 and 1.06,5680 and 8900,5630 and 9260,-0.105 (inactive)
CCCCC1CCC(c2nc(-c3ccncc3)no2)CC1 (stereo not given),122% (inactive),0.974 (inactive) and 0.949 (inactive),0.608 and 1.14,5260 and 8140,5400 and 8570,-0.62 (inactive)
COc1ccc2[nH]c(-c3ccccc3)c(CCNC(C)=O)c2c1,99.3% (inactive),0.991 (inactive),0.88,7770,7840,-0.185 (inactive)
NC(C(=O)O)c1nn[nH]n1 (stereo not given),102% (inactive),1.01 (inactive),0.805,9500,9360,-0.46 (inactive)
CC1c2ccccc2CN1CC1=NCCN1 (stereo not given),111% (inactive),0.985 (inactive),0.732,8400,8530,-0.515 (inactive)
CCC(=O)NC1CCc2cccc(OC)c2C1 (stereo not given),123% (inactive),1.01 (inactive),0.925,8550,8470,-0.165 (inactive)
Cc1ccc(S(=O)(=O)NCc2ccccc2)cc1,121% (inactive),0.861 (inactive),0.767,8330,9670,-0.21 (inactive)
CC(C)c1ccccc1S(=O)(=O)c1cc(N)c2ncccc2c1[N+](=O)[O-],94.3% (inactive),0.871 (inactive),1.36,6170,7090,-0.685 (inactive)
CSc1ccc([C@H]2CN3CCC[C@H]3c3ccccc32)cc1,123% (inactive),0.927 (inactive),1.33,7680,8280,-0.51 (inactive)
C[C@@H]1C(=O)OC2[C@H](O)C34[C@H]5C[C@@H](C(C)(C)C)[C@]36[C@@H](OC(=O)[C@@H]6O)O[C@@]4(C(=O)O5)[C@]21O (stereo not given in full),112% (inactive),0.923 (inactive),0.53,8430,9140,-0.225 (inactive)
CS(=O)(=O)Nc1c(O)ccc2c1CCCC2C1=NCCN1 (stereo not given),114% (inactive),1 (inactive),0.792,9080,9050,-0.21 (inactive)
N[C@@H]1CCN(O)C1=O,121% (inactive),0.981 (inactive),0.836,9080,9260,0.66 (inactive)
C[C@@H](CN1CCC(n2c(=O)[nH]c3cc(Cl)ccc32)CC1)NC(=O)c1ccc2ccccc2c1,106% (inactive),1.11 (inactive),0.89,3940,3560,-1.04 (inactive)
CCCCOC(=O)c1cc2c(cn1)[nH]c1ccccc12,96.6% (inactive),0.861 (inactive),0.7,7200,8360,1.05 (inactive)
CNc1cc(OC)c(C(=O)N[C@@H]2CCN(Cc3ccccc3)[C@@H]2C)cc1Cl (racemic),104% (inactive),0.926 (inactive),1.02,8160,8810,-0.56 (inactive)
CCOc1ccccc1O[C@H](c1ccccc1)[C@H]1CNCCO1 (racemic),119% (inactive),0.937 (inactive),0.923,7740,8260,-0.36 (inactive)
Cc1cc2nc3c(=O)[nH]c(=O)nc-3n(C)c2cc1C=O,110% (inactive),1.04 (inactive),1.31,8790,8430,-0.69 (inactive)
CCCCN1CCC(CCC(=O)c2cc(Cl)c(N)cc2OC)CC1,95.7% (inactive),0.973 (inactive),1.12,8560,8800,-0.48 (inactive)

Structure (SMILES),remaining activity [1],"fold change [2, 4]","fold change [2, 5]","cell count [2, 6]","cell count [2, 7]",z-score [3]
CCCCC(=O)NCCc1c(Cc2ccccc2)[nH]c2ccccc12,108% (inactive),0.933 (inactive),0.702,6310,6770,0.26 (inactive)
O/N=C/c1ccc(-c2ccc(O)c(F)c2)c(Cl)c1O,117% (inactive),0.891 (inactive),1.26,7880,8840,-0.63 (inactive)
CC(=O)OCCNC(=O)c1cccnc1,106% (inactive),0.936 (inactive),0.614,9480,10100,0.15 (inactive)
C[N+](C)(C)CCCCCNCC12CC3CC(CC(C3)C1)C2,117% (inactive),0.943 (inactive),0.772,8560,9080,-0.15 (inactive)
C/C(=N\NC(=O)[C@@H]1C(=O)NC[C@H]1c1ccccc1)c1cccc(Br)c1,103% (inactive),0.887 (inactive),1.69,8430,9510,0.375 (inactive)
CCCCCS(=O)(=O)CCCCCCCCCCn1c(-c2ccc(O)cc2)c(C)c2cc(O)ccc21,96.6% (inactive),1.01 (inactive),0.732,1420,1410,-0.685 (inactive)
O=C(Nc1ccccc1)C12CC1/C(=N\O)c1ccccc1O2 (stereo not given),107% (inactive),0.911 (inactive),0.471,7010,7700,0.135 (inactive)
N[C@@H](CC(=O)Nc1ccc(Oc2cc(F)c(F)cc2Br)cc1)C(=O)O,98.2% (inactive),0.952 (inactive),1.1,7870,8270,0.265 (inactive)
BrC1C(Br)C(Br)C(Br)C(Br)C1Br (stereo not given),107% (inactive),1.04 (inactive),1.17,7970,7680,-0.62 (inactive)
N[C@H](C(=O)O)c1ccc(O)c(C(=O)O)c1,98.7% (inactive),0.912 (inactive),0.711,8900,9760,-0.325 (inactive)
O=C(O)c1ccc(-c2ccc3cc(C45CC6CC(CC(C6)C4)C5)c(O)cc3c2)cc1,87.5% (inactive),1.14 (inactive),1.52,1990,1740,-0.695 (inactive)
O=C1C=CC(=O)C2=C1C1c3ccccc3C2c2ccccc21,104% (inactive),0.889 (inactive),1.44,6130,6900,-0.705 (inactive)
CCN(CC)CC1CCN(c2ncc3ncnc(Nc4ccc(F)c(Cl)c4)c3n2)CC1,124% (inactive),0.891 (inactive),1.55,1440,1620,-0.675 (inactive)
O=C(O)COc1cccc(-c2ocnc2-c2nc(-c3ccccc3)c(-c3ccccc3)o2)c1,118% (inactive),0.961 (inactive),0.827,8540,8890,0.465 (inactive)
Oc1ccc(-c2c(-c3ccccc3)nn3c(C(F)(F)F)cc(C(F)(F)F)nc23)cc1,95% (inactive),0.915 (inactive),2.74,8170,8930,0.225 (inactive)
CN(C)c1nc(N)c(C(=O)Nc2cccnc2)nc1Cl,113% (inactive),0.904 (inactive),1.39,5930,6560,0.61 (inactive)
NC(=O)CCCCn1ccc(NC(N)=NCC(F)(F)F)n1,98.2% (inactive),0.945 (inactive),0.965,8750,9250,1.19 (inactive)
O[C@@H]1[C@H](O)[C@@H](CCl)O[C@H]1n1cnc2c(NC3CC4CCC3C4)ncnc21 (stereo not given in full),108% (inactive),0.921 (inactive),1.85,8570,9310,1.96 (inactive)
CC(N)(C(=O)O)c1ccc(-c2nn[nH]n2)cc1 (stereo not given),94.5% (inactive),0.913 (inactive),0.762,8200,8980,1.42 (inactive)
Nc1nc2c(nc(Br)n2[C@@H]2O[C@@H]3COP(=O)(O)O[C@H]3[C@H]2O)c(=O)[nH]1,113% (inactive),0.972 (inactive),0.761,9650,9930,-0.25 (inactive)
N[C@@H](Cc1cc(CP(=O)(O)O)cc(-c2ccccc2Cl)c1)C(=O)O,118% (inactive),0.967 (inactive),1.52,9360,9670,0.225 (inactive)
Cc1nc2ccc(NC(=O)Nc3ccnc4cccnc34)cc2o1,111% (inactive),0.867 (inactive),0.84,7250,8360,1.19 (inactive)
